# In PubChem BioAssay AID1745853 (National Center for Advancing Translational Sciences (NCATS), 2022):
# In all, about 25,000 compounds went through this assay and about 970 (3.9%) were called active. Inconclusive results (about 8%) are left out. How the calls were made is not given here. The sample as a whole holds a higher share of actives than the screen did.
# Experiments:
# Test in all cases: Primary Screen for Target Class Profiling of Small Molecule Inhibitors of Methyltransferases
# [1] = molecular target: Catechol O-methyltransferase (Homo sapiens) (UniProt P21964); conditions: purified enzyme, MTase-Glo SAH luminescence; activity change, negative = inhibition: at 40 µM, stronger effect = lower value; outcome: 40 uM
# How it was run: (§1)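 Each enzyme was assayed with SAM and its substrate. SAH formation detected by MTase-Glo luminescence; single-point 40 uM screen[…].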
# [2] = molecular target: Glycine N-methyltransferase (Homo sapiens) (UniProt Q14749); conditions: purified enzyme, MTase-Glo SAH luminescence; measured here: GNMT inhibition; at 40 µM; stronger effect = lower value
# How it was run: as §1
# [3] = molecular target: Guanidinoacetate N-methyltransferase (Homo sapiens) (UniProt Q14353); conditions: purified enzyme, MTase-Glo SAH luminescence; measured here: GAMT inhibition; at 40 µM; stronger effect = lower value
# How it was run: as §1
# [4] = molecular target: Histamine N-methyltransferase (Homo sapiens) (UniProt P50135); conditions: purified enzyme, MTase-Glo SAH luminescence; measured here: HNMT inhibition; at 40 µM; stronger effect = lower value
# How it was run: as §1
# [5] = molecular target: Nicotinamide N-methyltransferase (Homo sapiens) (UniProt P40261); conditions: purified enzyme, MTase-Glo SAH luminescence; measured here: NNMT inhibition; at 40 µM; stronger effect = lower value
# How it was run: as §1
# [6] = molecular target: Phenylethanolamine N-methyltransferase (Homo sapiens) (UniProt P11086); conditions: purified enzyme, MTase-Glo SAH luminescence; measured here: PNMT inhibition; at 40 µM; stronger effect = lower value
# How it was run: as §1
# On the % scale 0 is the no-effect control and ±100 the full control effect.
# Histamine N-methyltransferase (Homo sapiens), sequence (P50135 whole entry, looked up): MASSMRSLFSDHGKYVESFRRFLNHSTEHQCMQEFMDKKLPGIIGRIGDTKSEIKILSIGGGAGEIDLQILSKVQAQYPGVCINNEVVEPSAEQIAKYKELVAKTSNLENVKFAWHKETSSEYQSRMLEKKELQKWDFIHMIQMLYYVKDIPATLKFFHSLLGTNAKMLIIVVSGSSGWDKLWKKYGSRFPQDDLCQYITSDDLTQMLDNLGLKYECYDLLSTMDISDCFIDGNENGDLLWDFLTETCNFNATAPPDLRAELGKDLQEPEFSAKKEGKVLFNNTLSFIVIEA
# Nicotinamide N-methyltransferase (Homo sapiens), sequence (P40261 whole entry, looked up): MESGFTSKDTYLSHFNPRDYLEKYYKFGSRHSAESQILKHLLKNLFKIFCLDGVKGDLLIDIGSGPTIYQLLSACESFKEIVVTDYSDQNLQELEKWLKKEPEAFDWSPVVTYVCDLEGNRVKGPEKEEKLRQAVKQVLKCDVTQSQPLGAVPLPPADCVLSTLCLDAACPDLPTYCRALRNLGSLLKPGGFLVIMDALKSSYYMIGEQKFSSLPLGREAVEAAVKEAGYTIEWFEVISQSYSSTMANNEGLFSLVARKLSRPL
# Catechol O-methyltransferase (Homo sapiens), sequence (P21964 whole entry, looked up): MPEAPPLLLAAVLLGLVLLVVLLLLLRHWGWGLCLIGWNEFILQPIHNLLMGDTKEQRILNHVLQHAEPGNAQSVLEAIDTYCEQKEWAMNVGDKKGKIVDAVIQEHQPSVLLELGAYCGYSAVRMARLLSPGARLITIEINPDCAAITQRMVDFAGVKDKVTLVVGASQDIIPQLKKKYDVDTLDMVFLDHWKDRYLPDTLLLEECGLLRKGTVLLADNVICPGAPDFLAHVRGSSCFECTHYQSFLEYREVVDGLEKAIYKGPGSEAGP
# Glycine N-methyltransferase (Homo sapiens), sequence (Q14749 whole entry, looked up): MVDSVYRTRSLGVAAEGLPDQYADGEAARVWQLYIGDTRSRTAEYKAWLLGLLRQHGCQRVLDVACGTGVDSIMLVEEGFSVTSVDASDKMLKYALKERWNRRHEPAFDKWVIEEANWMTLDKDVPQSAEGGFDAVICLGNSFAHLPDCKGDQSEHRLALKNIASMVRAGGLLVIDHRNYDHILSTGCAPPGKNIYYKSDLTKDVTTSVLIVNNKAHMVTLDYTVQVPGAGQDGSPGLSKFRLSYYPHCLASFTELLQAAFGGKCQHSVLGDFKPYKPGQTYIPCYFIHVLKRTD
# Phenylethanolamine N-methyltransferase (Homo sapiens), sequence (P11086 whole entry, looked up): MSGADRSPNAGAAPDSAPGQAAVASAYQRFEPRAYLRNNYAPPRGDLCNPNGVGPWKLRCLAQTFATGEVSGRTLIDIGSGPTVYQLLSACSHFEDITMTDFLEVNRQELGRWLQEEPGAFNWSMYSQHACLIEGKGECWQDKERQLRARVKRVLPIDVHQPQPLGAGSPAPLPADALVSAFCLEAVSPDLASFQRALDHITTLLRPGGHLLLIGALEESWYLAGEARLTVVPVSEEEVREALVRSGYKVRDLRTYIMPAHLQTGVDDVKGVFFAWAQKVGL
SMILES,"activity change, negative = inhibition [1]","activity change, negative = inhibition [2]","activity change, negative = inhibition [3]","activity change, negative = inhibition [4]","activity change, negative = inhibition [5]","activity change, negative = inhibition [6]"
NC(=O)c1cnc(NCCc2ccc(O)c(Cl)c2)nc1NCc1ccccc1,-21.7% (active),-31.8%,-12.1%,-36%,-88.5%,-23.4%
COc1ccccc1-c1[nH]nc2ncc(C(=O)N3CCN(Cc4ccccc4)CC3)nc12,-63.8% (active),-70.9%,-63.7%,-73.4%,-59.4%,-76.7%
CC1CC(O)/C=C/C(O)/C=C\C(=O)O1 (stereo unspecified),-1.4% (inactive),0.769%,10.1%,9.33%,-2.16%,5.9%
CCOc1ccc(NC(=O)N2Cc3c(sc4c3CCCC4)-n3cccc3C2c2ccc(C)cc2)cc1 (stereo unspecified),-4.77% (inactive),-7.14%,-5.05%,-0.466%,-12.8%,-3.68%
CCCCCCc1cc2c(-c3ccccc3)cc(=O)oc2cc1OCC(N)=O,-7.58% (inactive),-9.86%,1.37%,-0.051%,-9%,-8.85%
CC1(C(=O)NC2CCCCC2)Cn2c(ccc2-c2ccccc2)C(=O)N1CCC1=CCCCC1 (stereo unspecified),6.36% (inactive),9.19%,0.753%,8.84%,8.48%,6.08%
COc1cc(C)c(C(=O)Oc2cc(C)c(C(=O)Oc3cc(C)c(C(=O)NC(C)C(=O)O)c(O)c3)c(O[C@@H]3O[C@H](CO)[C@@H](O)[C@H](O)[C@H]3OC(C)=O)c2)c(OC)c1 (stereo partly specified),-0.843% (inactive),-0.029%,0.21%,6.89%,-10.4%,-0.399%
CCCCN1C(=O)c2cc(C(=O)NCc3cccc(OC)c3)nn2CC1(C)C(=O)NC1CCCC1 (stereo unspecified),4.35% (inactive),5.79%,1.34%,1.56%,5.98%,5.6%
Cc1cccc(CSc2nnc3n(CC(C)C)c(=O)c4ccccc4n23)c1,2.1% (inactive),-7.23%,0.416%,3.69%,-10.9%,4.42%
NCCCC(=O)N1CCN(C2CCNCC2)C(=O)C1,-0.26% (inactive),-0.497%,-3.99%,1.59%,-1.96%,0.025%
Cc1c(NC(=O)c2cc(C(N)=O)nc3cc(F)ccc23)c(C(F)(F)F)nn1Cc1ccc(C#N)cc1,-4.71% (inactive),-5.91%,-2.28%,3.43%,-13.8%,1.39%
CCOC(=O)c1ccc(N2C(=O)CSc3c(c4ccccc4n3C)C2C(=O)NCc2ccccc2)cc1 (stereo unspecified),8.93% (inactive),13.6%,0.807%,10.5%,10.6%,10.2%
CCc1cccc(NC(=O)Cn2c(=O)oc3cc(S(=O)(=O)N4CCC(C)CC4)ccc32)c1,0.729% (inactive),-4.13%,4.45%,-8.18%,-16.8%,-14.1%
COc1cccc(C(=O)N(CC(C)C)CC2CN(C(=O)Nc3ccccc3)CCO2)c1 (stereo unspecified),-3.51% (inactive),-5.73%,-3.93%,-3.02%,-7.14%,0.149%
Cn1nccc1C(=O)N1CCC(Cc2nc(C3CC3)n[nH]2)C1 (stereo unspecified),-2.8% (inactive),-3.99%,-1.84%,-1.69%,-5.4%,-4.14%
COCCn1c(=O)c(C(=O)N2CCN(C(C)=O)CC2)nc2cccnc21,-9.78% (inactive),-6.01%,-10.4%,-3.36%,-14%,-5.78%
